Data as given in ChEMBL document CHEMBL3988442, “University of Dundee, Small-Polar-MMV Screening Library” (2021).

Target: AMP-activated protein kinase, AMPK (Homo sapiens) (UniProt P54646+O43741+P54619+Q9UGJ0+Q9Y478+Q13131+Q9UGI9)
Experiment: AMP-dependent Kinase enzyme assay. An in vitro enzyme assay that detects ADP turnover that is directly proportional to AMPK activity. This uses naive AMPK that is activated during the assay with MK-8722
Format: functional
Set-up: scale not given: direction of the effect not stated beside the values
Settings: 30 µM

| SMILES | Percent Effect [%] |
| --- | --- |
| Cc1nc(CN(C)c2nccc(C(F)(F)F)n2)cs1 | 5.48 |
| NC(=O)[C@@H]1Cc2ccccc2N1C(=O)C1CC(c2ccccc2)=NO1 (stereo not given in full) | 11.5 |
| c1cc(CNCc2ccc(-n3cncn3)nc2)cc(OC2CCCC2)c1 | 9.46 |
| COc1cc(-c2cccc3c2OC(CN)C3)cc(OC)c1OC (stereo not given) | -5.11 |
| CCCc1ccc(CN2CCC3(CCC(=O)N(C)CC3)CC2)o1 | 1.5 |
| CCNC(=O)c1ccc(NC(=O)N(C)Cc2cccn2C)c(C)c1 | 12.2 |
| O=C(O)[C@@H]1CN(CCOCCO)C[C@H]1c1ccccc1 | 1.29 |
| CC(=O)Nn1ccc2c(nnc3c(-c4ccc(F)cc4)cnn32)c1=O | 10.3 |
| O=C(NCC1CCOC1)c1cc(-c2ccc(F)cc2)[nH]n1 (stereo not given) | -0.741 |
| Cc1n[nH]c(C)c1CCC(=O)N1CCc2c(nc[nH]c2=O)C1 | -0.287 |
| CCCc1nc(C(=O)N2CCn3nc(C(=O)OC)cc3C2)cs1 | 1.42 |
| CC(=O)N1CCC1c1nc(-c2ccc(C)s2)no1 (stereo not given) | 7.59 |
| CNC(=O)CN(C)C(=O)c1ccc(-c2nc(C)cs2)cc1 | -2.2 |
| c1ccc(Cc2noc(-c3ccc(NCC4CCCOC4)nc3)n2)cc1 (stereo not given) | 6.64 |
| CN(C)c1ccc(C(=O)Nc2ccn(CC(N)=O)n2)cn1 | 10.9 |
| Cc1nc(CN(C)S(=O)(=O)c2ccccc2Br)no1 | 6.12 |
| COC(=O)C(NC(=O)c1cc(C)ccc1C)c1cccnc1 (stereo not given) | 1.93 |
| CC(c1nnc(-c2ccccc2)o1)N1CCC(Nc2ccccc2)CC1 (stereo not given) | 4.64 |
| CC(=O)N1CCC(Cc2ccc(-c3ccnn3C)nc2)CC1 | -2.26 |
| CCc1ccccc1OCCN(C)C(=O)CCN1CCCO1 | -7.88 |
